The values below come from PubChem BioAssay.

A short description of assay [1]: STAT3 reporter inhibitors, retest of hits, confirmation, U3A cells, luciferase, luminescence (AID 1265;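 active means inhibition above the hit cutoff computed for the primary STAT3 screen, cut at about 44% in these data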;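 further: 0% = IL-6 plus DMSO and 100% = IL-6 plus nifuroxazide control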). The conditions noted are these: IL-6 STAT3 luciferase reporter, at 5.7 µM, hits give high values, cell line lacks STAT1. Background: Reporter assays use an easily measured gene product as a stand-in for the process of interest.
Assay [2] is described as follows: NF-kB reporter inhibitors in human cells, confirmation, counter-screen for STAT3 inhibitor project, cell-based, HEK293T, luciferase, TNF-alpha stimulus (AID 1308;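 active means inhibition above the mean of solvent-only control wells plus 3 SD, cutoff set per campaign, cut at about 13% in these data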;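 further: 0% = TNF-alpha with DMSO and 100% = TNF-alpha with MG high control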). To be noted: TNF-alpha induced, at 5.7 µM, hits give high values. On the technique in general: A counterscreen serves to expose hits that act by an unwanted route or on another target.
Assay [3] is described as follows: STAT1 reporter inhibitors, IFN-gamma induced, confirmation, counter-screen for STAT3 inhibitor project, cell-based, NIH 3T3, luciferase luminescence (AID 1317).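 Further: 0% = DMSO with IFN-gamma and 100% = nifuroxazide control.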 The conditions noted are these: NIH 3T3 STAT1-luciferase reporter, at 5.7 µM, hits give high values.
Assay [4] can be described thus: KLF5 expression inhibitors, confirmation, DLD-1 cells, luminescence (AID 1834;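 active means inhibition above a set limit taken from the earlier primary screen, cut at about 63% in these data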;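 further: 0% = DMSO wells and 100% = LY294002 at 200 µM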). To be noted: DLD-1 KLF5 promoter firefly luciferase reporter, at 4 µM, hits give high values.
Assay [5] can be described thus: cytotoxicity in rat IEC-6 cells, cytotoxicity control for KLF5 inhibitor project, cell-based, luminescence, triplicate (AID 1905; in the data active means inhibition above about 23%;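 further: cells exposed to compounds for 48 hours before viability read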). The conditions noted are these: IEC-6 rat intestinal cells, viability luminescence; at 4 µM; hits give high values.
The target in assay [6] is Nuclear receptor coactivator 3 (Homo sapiens) (UniProt Q9Y6Q9). The assay can be described thus: SRC3 coactivator transcriptional activity inhibitors, confirmation, cell-based, luminescence, quadruplicate (AID 588792;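 active means mean inhibition over 43.08%, the solvent-only control mean plus 3 SD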;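 further: 0% = DMSO treated cells and 100% = gossypol at 36 µM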). To be noted: HEK293 GAL4-SRC3 luciferase reporter, at 3.6 µM, hits give high values.
Chain of Nuclear receptor coactivator 3 (Homo sapiens) (Q9Y6Q9 whole entry, looked up, the tested form may be a part): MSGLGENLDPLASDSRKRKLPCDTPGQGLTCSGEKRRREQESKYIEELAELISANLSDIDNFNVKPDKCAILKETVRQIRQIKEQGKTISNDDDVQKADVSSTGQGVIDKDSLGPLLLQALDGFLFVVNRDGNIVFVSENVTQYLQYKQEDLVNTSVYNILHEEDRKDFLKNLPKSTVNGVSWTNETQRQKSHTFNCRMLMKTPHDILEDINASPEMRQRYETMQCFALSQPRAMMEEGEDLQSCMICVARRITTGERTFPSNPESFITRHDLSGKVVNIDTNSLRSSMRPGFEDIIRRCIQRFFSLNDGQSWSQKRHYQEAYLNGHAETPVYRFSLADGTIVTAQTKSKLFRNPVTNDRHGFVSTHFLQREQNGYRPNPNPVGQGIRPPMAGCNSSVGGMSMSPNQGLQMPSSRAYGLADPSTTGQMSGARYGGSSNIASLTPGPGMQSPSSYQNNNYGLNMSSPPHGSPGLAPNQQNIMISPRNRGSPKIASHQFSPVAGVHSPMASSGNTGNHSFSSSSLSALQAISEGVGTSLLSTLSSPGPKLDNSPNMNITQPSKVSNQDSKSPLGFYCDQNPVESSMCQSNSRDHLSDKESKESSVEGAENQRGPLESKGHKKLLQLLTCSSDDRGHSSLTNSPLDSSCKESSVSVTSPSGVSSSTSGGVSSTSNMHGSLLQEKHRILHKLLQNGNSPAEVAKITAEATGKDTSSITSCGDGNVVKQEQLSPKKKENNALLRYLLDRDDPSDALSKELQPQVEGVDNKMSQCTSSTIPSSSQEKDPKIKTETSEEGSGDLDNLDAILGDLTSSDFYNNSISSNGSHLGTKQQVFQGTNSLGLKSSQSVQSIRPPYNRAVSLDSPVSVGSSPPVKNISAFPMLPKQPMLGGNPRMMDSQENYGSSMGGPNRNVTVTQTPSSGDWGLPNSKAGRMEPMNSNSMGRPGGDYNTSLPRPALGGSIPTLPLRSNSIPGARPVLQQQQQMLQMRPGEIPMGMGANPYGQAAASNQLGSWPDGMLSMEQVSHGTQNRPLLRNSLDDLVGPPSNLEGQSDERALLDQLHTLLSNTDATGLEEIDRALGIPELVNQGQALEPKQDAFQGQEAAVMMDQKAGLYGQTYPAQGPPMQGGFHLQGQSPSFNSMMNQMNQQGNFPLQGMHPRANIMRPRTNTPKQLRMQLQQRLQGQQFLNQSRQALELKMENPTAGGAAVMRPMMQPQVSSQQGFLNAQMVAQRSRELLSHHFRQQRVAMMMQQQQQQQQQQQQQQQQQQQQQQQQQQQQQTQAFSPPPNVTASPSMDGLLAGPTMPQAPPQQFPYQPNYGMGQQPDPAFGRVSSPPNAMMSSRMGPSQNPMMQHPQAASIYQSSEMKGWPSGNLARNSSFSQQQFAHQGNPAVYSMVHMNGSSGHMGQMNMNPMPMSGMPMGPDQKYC
Assay [7] concerns transactivating tegument protein VP16 (Human herpesvirus 1), Gal4-VP16 luciferase reporter. Briefly: VP16 transactivation inhibitors, counter-screen for SRC3 inhibitor project, cell-based, luminescence, high throughput (AID 588794; in the data active means inhibition above about 30%). The conditions noted are these: mammalian cells, VP16-driven luciferase reporter luminescence; at 3.6 µM; hits give high values.
Assay [8] deals with Photoreceptor-specific nuclear receptor (Homo sapiens) (UniProt Q9Y5X4). Briefly: NR2E3 agonist confirmation in cells, cell-based, luminescence, CHO-S two-hybrid (AID 624378;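 active means average inhibition above a cutoff equal to the mean inhibition of all tested compounds plus one SD, cut at about 70% in these data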;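 further: 0% = DMSO in NR2E3 cells and 100% = DMSO in cells lacking NR2E3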). The conditions noted are these: CHO-S mammalian two-hybrid NR2E3-NCOR, luciferase luminescence; at 3.98 µM; hits give high values.
Chain of Photoreceptor-specific nuclear receptor (Homo sapiens) (Q9Y5X4 whole entry, looked up, the tested form may be a part): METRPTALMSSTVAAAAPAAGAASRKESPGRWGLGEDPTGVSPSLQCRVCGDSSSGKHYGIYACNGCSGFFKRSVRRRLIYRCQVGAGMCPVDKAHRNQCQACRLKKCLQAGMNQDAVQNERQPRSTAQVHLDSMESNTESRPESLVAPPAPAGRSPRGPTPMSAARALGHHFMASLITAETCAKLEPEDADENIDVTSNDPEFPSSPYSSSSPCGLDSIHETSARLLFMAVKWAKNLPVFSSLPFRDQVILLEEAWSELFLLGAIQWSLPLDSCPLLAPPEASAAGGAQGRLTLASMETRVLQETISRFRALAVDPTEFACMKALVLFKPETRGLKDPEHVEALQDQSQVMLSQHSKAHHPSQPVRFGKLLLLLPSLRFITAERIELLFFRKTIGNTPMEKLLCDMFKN
The nature of assay [9]: GAL4-VP16 reporter modulators, confirmation, counter-screen for NR2E3 agonist project, cell-based, luminescence, CHO-S, high throughput (AID 624379;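 active means mean inhibition above a cutoff equal to the average over all tested compounds plus one standard deviation, cut at about 70% in these data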;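 further: 0% = DMSO with VP16-transfected cells and 100% = DMSO with cells lacking VP16; higher means less reporter light so more repression of VP16 activity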). To be noted: CHO-S GAL4-VP16 luciferase reporter, at 3.98 µM, hits give high values.
Assay [10] in a line: StAR promoter reporter inhibitors, counter-screen for LRH-1 inverse agonist project, cell-based, luminescence, high throughput (AID 651611; in the data active means inhibition above about 28%). To be noted: StAR promoter luciferase reporter counterscreen, at 3.6 µM, hits give high values.
Assay [11] deals with Nuclear receptor subfamily 5 group A member 2 (Homo sapiens) (UniProt O00482). The assay can be described thus: LRH-1 (NR5A2) inverse agonists, retest, confirmation, cell-based, luminescence (AID 651613; in the data active means inhibition above about 42%;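 further: HEK293T cells co-transfected with LRH-1 and StAR promoter luciferase reporter; 0% = vehicle wells and 100% = parental cells lacking receptor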). To be noted: cell-based LRH-1 luciferase reporter, inverse agonism; at 3.6 µM; hits give high values.
Chain of Nuclear receptor subfamily 5 group A member 2 (Homo sapiens) (O00482 whole entry, looked up): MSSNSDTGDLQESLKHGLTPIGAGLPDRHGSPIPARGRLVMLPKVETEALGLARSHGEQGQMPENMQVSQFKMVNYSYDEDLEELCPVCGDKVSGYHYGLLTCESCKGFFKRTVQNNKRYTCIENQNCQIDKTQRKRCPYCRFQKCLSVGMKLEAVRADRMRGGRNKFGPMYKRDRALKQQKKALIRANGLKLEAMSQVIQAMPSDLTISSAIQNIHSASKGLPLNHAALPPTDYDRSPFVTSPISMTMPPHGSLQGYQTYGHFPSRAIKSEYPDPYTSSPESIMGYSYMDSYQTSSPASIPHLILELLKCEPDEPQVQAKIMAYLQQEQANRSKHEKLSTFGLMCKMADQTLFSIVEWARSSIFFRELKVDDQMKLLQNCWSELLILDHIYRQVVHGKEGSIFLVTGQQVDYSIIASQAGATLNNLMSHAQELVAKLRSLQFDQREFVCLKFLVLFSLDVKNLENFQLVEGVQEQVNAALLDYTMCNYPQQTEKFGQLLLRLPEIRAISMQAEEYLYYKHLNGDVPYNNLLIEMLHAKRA
Assay [12] has as its target Steroidogenic factor 1 (Homo sapiens) (UniProt Q13285). The assay can be described thus: SF1 (NR5A1) inverse agonists, counter-screen for LRH-1 inverse agonist project, cell-based, luminescence, high throughput (AID 651614; in the data active means inhibition above about 44%;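 further: cells cotransfected with StAR promoter reporter and SF1 expression vector; 0% = vehicle on cells with receptor and 100% = vehicle on cells lacking receptor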). To be noted: cell-based SF1 luciferase reporter, at 3.6 µM, hits give high values.
The nature of assay [13]: VP16 transactivation reporter inhibitors, counter-screen for LRH-1 inverse agonist project, cell-based, luminescence, high throughput (AID 651615; in the data active means inhibition above about 33%). The conditions noted are these: Gal4-VP16 luciferase reporter cells, at 3.6 µM, hits give high values.
Assay [14] is described as follows: Gal4-VP16 luciferase reporter inhibitors, counter-screen for COUP-TFII antagonist project, cell-based, luminescence, HEK293 (AID 687007; in the data active means inhibition above about 13%). The conditions noted are these: at 8.5 µM, hits give high values.
The target in assay [15] is COUP transcription factor 2 (Homo sapiens) (UniProt P24468). Briefly: NR2F2 transcriptional activity inhibitors, confirmation, cell-based, luciferase reporter, HEK293, triplicate (AID 687008;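 active means mean inhibition over three repeats above a set limit taken from the earlier primary screen, cut at about 38% in these data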;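 further: 100% = cells given the luciferase reporter alone without the COUP-TF2 vector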). The conditions noted are these: HEK293 NGFI-A luciferase reporter, luminescence; at 8.5 µM; hits give high values.
Chain of COUP transcription factor 2 (Homo sapiens) (P24468 whole entry, looked up, the tested form may be a part): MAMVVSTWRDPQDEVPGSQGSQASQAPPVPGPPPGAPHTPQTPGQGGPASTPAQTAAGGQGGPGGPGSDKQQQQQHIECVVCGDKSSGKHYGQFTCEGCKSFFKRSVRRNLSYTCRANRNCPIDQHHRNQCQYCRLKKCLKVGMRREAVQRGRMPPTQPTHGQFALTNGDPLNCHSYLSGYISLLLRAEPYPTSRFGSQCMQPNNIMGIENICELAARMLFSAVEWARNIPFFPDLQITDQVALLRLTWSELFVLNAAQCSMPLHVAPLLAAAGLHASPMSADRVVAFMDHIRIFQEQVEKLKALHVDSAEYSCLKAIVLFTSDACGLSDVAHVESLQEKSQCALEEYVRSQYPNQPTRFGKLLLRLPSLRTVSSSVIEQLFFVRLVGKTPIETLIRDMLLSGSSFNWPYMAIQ
Assay [16] deals with DAF-12 nuclear receptor (Heterodera glycines), GAL4-LBD fusion. The assay can be described thus: H. glycines DAF-12 receptor agonists, confirmation, cell-based, luminescence, HEK293, GAL4-LBD fusion (AID 743050;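 active means mean activation over triplicate wells above the hit cutoff derived from the earlier primary screen, cut at about 11% in these data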;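 further: 0% = DMSO low control and 100% = 2 mM sodium butyrate high control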). The conditions noted are these: HEK293 GAL4-hgDAF12 luciferase reporter, agonist mode; at 6.8 µM; hits give high values; percent of butyrate response.
Assay [17] addresses Oxysterols receptor LXR-beta (Homo sapiens) (UniProt P55055). The assay can be described thus: LXR agonists, Gal4 luciferase reporter, confirmation, counter-screen for hgDAF-12 agonist project, cell-based, luminescence, HEK293, H. glycines campaign (AID 743051;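 active means mean activation of the triplicate above a set limit carried over from the primary screen, none filed active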). To be noted: 24 h, at 6.8 µM, hits give high values.
Assay [18] shares this target. Briefly: LXR agonists, Gal4 luciferase reporter, confirmation, counter-screen for hcDAF-12 agonist project, cell-based, luminescence, HEK293, H. contortus campaign (AID 743027;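 active means mean percent activation of the reporter above a cutoff set as the average over tested compounds plus their standard deviation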). The conditions noted are these: HEK293 Gal4-LXR tk-luc reporter, 24 h, at 6.8 µM, hits give high values, normalized: DMSO 0%, positive control 100%.
The test system of assay [19] is Nuclear hormone receptor DAF-12 (Haemonchus contortus). The assay can be described thus: H. contortus DAF-12 receptor agonists, confirmation, cell-based, luminescence, HEK293, lit1-tk-luc, triplicate (AID 743032;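 active means mean activation across triplicate tests above the threshold derived from the earlier primary screen, cut at about 5.5% in these data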;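 further: 0% = DMSO only wells and 100% = 3 µM Δ7-dafachronic acid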). To be noted: HEK293 hcDAF-12 lit1-tk-luc reporter, at 6.8 µM, hits give high values, % of Δ7-dafachronic acid response.
The target in assay [20] is Peroxisome proliferator-activated receptor gamma (Homo sapiens) (UniProt P37231). The assay can be described thus: agonists of PPARgamma SRC-2 coactivator recruitment, confirmation, biochemical, HTS (AID 1297; in the data active means activation above about 22%;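 further: 0% = vehicle alone and 100% = reference agonist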). To be noted: biochemical SRC-2 recruitment by PPARgamma; at 8 µM; hits give high values.
Chain of Peroxisome proliferator-activated receptor gamma (Homo sapiens) (P37231 whole entry, looked up): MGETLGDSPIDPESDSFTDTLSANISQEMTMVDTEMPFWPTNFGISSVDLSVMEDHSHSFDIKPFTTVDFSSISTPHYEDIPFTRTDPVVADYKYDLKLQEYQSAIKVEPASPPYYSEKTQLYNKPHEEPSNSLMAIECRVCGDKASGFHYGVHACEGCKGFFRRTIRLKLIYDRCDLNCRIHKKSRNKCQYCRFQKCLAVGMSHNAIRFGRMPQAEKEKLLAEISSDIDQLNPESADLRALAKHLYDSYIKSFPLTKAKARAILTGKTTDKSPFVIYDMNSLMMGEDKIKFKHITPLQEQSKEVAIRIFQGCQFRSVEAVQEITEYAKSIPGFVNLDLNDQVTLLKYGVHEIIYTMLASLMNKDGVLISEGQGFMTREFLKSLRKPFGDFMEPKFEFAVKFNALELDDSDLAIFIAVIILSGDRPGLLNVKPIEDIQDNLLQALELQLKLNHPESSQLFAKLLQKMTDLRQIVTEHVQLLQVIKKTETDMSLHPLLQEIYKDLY
The target is the same in assay [21]. The assay can be described thus: PPARgamma agonists recruiting SRC-1 coactivator, confirmation, biochemical (AID 1300; in the data active means activation above about 20%;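 further: 0% = vehicle wells and 100% = reference agonist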). To be noted: PPARgamma–SRC-1 coactivator recruitment biochemical assay; at 8 µM; hits give high values.
Assay [22] has as its target Peroxisome proliferator-activated receptor gamma (Homo sapiens) + Nuclear receptor coactivator 3 (Homo sapiens) (UniProt P37231+Q9Y6Q9). Briefly: PPARgamma-driven SRC-3 coactivator recruitment agonists, confirmation, biochemical (AID 1301; in the data active means activation above about 24%;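 further: 0% = vehicle wells and 100% = reference agonist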). To be noted: biochemical PPARgamma-SRC-3 coactivator recruitment, agonist mode; at 8 µM; hits give high values.

Unmarked numbers belong to inactive results. The list shows a part of the results. Active and inactive are the calls of the source.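 How the source made its calls, unless noted: active means inhibition above the mean plus 3 SD of solvent-only control wells, limit set per screening run (cut at about 16% in these data); inactive means the rest.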

In general, inhibition refers to the drop in the measured response relative to a control, in per cent.

Chain of Oxysterols receptor LXR-beta (Homo sapiens) (P55055 whole entry, looked up, the tested form may be a part): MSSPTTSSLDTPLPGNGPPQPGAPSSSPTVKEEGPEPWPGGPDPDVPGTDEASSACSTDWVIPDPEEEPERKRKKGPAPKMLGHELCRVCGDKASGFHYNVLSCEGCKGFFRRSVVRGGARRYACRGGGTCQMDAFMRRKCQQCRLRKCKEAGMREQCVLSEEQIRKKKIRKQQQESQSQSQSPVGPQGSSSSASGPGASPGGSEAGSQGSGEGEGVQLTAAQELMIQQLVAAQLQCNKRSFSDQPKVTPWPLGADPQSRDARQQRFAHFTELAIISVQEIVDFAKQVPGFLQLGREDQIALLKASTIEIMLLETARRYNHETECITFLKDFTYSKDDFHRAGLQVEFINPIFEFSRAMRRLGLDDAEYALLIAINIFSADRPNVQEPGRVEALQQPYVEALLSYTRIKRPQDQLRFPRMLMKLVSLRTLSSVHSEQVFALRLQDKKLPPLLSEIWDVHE
Chain of Peroxisome proliferator-activated receptor gamma (Homo sapiens) + Nuclear receptor coactivator 3 (Homo sapiens) (P37231 whole entry, looked up): as the sequence (P37231 whole entry, looked up) above
Chain of Peroxisome proliferator-activated receptor gamma (Homo sapiens) + Nuclear receptor coactivator 3 (Homo sapiens) (Q9Y6Q9 whole entry, looked up): as the sequence (Q9Y6Q9 whole entry, looked up, the tested form may be a part) above
Chain of Steroidogenic factor 1 (Homo sapiens) (Q13285 whole entry, looked up, the tested form may be a part): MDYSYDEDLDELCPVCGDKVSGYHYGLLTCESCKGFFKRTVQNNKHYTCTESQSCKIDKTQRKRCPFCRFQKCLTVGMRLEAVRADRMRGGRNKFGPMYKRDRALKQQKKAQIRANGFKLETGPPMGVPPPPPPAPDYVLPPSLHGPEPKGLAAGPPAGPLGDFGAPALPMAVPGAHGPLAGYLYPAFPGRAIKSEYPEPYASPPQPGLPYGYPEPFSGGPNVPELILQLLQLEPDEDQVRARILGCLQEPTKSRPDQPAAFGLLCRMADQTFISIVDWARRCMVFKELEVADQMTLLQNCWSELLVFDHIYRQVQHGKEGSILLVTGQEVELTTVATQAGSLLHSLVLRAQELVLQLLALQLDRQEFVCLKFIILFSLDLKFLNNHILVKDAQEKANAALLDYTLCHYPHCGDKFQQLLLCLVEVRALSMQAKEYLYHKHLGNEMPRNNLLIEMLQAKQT

Turning to `O=C(Nc1nc2ccccc2s1)c1ccc2c(c1)OCO2`, the inhibition in assay [1] was 41.7%; in assay [2] it was 10.6%; in assay [3] it was -93.8%.

In the case of `COc1cc(N=Cc2c(O)[nH]c3ccccc23)cc(OC)c1OC`, the inhibition in [1] was 49.1% (active); in assay [2], 27% (active); in assay [3], -12%; in [4] it was 76.8% (active); in assay [5], 19.1%; in assay [6], 28.2%. Also, the inhibition was 1.5% in [7]; 73.8% (active) in [8]; 58.7% in assay [9]; 61.7% (active) in assay [10]; 54.4% (active) in assay [11]; 69.2% (active) in [12]. In assay [13], the inhibition was 25.2%.

As for `Cn1c(CN2CCOCC2)nc2cc(NC(=O)c3ccc(Cl)cc3)ccc21`, the inhibition in assay [1] was 65% (active); in [2], 16.1% (active); in assay [3], -12%; in assay [14], -24.2%; in [15], 24.5%.

As to `O=C(Nc1ccc(Cl)cn1)c1ccc2c(c1)OCCO2`, the inhibition was 26.7% in assay [1], -3.07% in [2] and -103% in [3]. Further, the activation in assay [16] was 13.4% (active); in assay [17], 0.89%.

Regarding `CCCOc1ccc(C(=O)NCCc2ccccc2)cc1`, the inhibition was 11.6% in assay [1], -7.27% in assay [2] and -61.1% in assay [3]. In addition, the activation was 1.59% in assay [18], 7.43% (active) in assay [19], 14.1% (active) in assay [16] and 0.6% in [17].

In the case of `CC(C)(CNC(=O)c1ccc(Cl)c(S(=O)(=O)N2CCc3ccccc3C2)c1)N1CCOCC1`, the inhibition was 57.1% (active) in assay [1]; 13.4% (active) in assay [2]; 9% in assay [3]; 7.77% in assay [6]; 32.8% (active) in [7]; 0.6% in [14]. Also, in assay [15], the inhibition is 38.9% (active).

For the molecule `CCc1ccc2oc(-c3ccc(N)cc3)nc2c1`, the inhibition in [1] is 36.1%; in [2] it was 13.1% (active); in assay [3] it was -84.8%. Further, the activation is 1.54% in [18], 10.2% (active) in assay [19], 18.3% (active) in assay [16] and 1.35% in assay [17].

In the case of `CCn1c(SCC(=O)Nc2cccc(F)c2)nnc1-c1cc2cc(Br)ccc2o1`, the figures for the activation in assay [20], in assay [21] and in assay [22] were 18%, 15% and 14.3%, respectively.

Turning to `O=c1oc(/C=C/c2ccccc2)nc2ccccc12`, the inhibition is 10.7% in [1], -7.17% in assay [2] and -42.9% in assay [3]. Besides, the activation is 14.4% (active) in assay [16] and 0.58% in assay [17].

As to `Cc1csc(SCC(=O)Nc2sccc2C#N)n1`, the figures for the inhibition in assay [1], in [2] and in [3] were 7.4%, -23.8% and -80.2%, respectively. Moreover, the activation in assay [18] was 1.59%; in [19] it was 10.3% (active).

As for `Cc1ccccc1-c1n[nH]c(=S)n1/N=C/c1ccc(-c2ccccc2Br)o1`, the activation was 33.5% (active) in assay [20], 28.2% (active) in assay [21] and 22.5% in assay [22].

For the molecule `COc1ccc(S(=O)(=O)Nc2ccc3oc(C)c(C(C)=O)c3c2)cc1`, the inhibition is 32.3% in assay [1]; 13.4% (active) in assay [2]; 20.4% (active) in assay [3]; 93% (active) in [8]; 79.4% (active) in assay [9]; 1.7% in assay [14]. For the same molecule, the inhibition in assay [15] was 20.7%.
